In PubChem BioAssay:
The source made the active and inactive calls. Unless noted, no rule for the calls is given here.

Legend:
[1] = system: Wnt5a (protein binding on small-molecule microarray); experiment: Wnt5a binders on small-molecule microarray, primary screen, biophysical, 635/667 nm fluorescence (AID 1142); conditions: 635 nm fluorescence, higher = more signal;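 also: fluorescence read at 667 nm with signal to noise per printed feature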
[2] = cell viability in Huh7 cells, primary screen, cytotoxicity control for HCV replication inhibitor project, CellTiter-Glo luminescence, basal, 48 h (AID 1143); conditions: Huh7 HCV replicon, higher = more signal, called active from +8 up or from −8 down;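 also: Huh7 hepatoma cells carrying a hepatitis C replication reporter with no stimulus; test concentration not given here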
[3] = P. aeruginosa biofilm formation inhibitors, primary screen, PAO1 strain, BacTiter-Glo luminescence, LB-PBS (AID 1144); conditions: 12 h, higher = more signal
[4] = CREB reporter modulators without forskolin, primary screen, cell-based, PC12, CRE-LacZ reporter, unstimulated (AID 1145); conditions: no forskolin, luminescence, 4.5 h, higher = more signal, called active from +8 up or from −8 down
[5] = CREB reporter modulators under forskolin, primary screen, cell-based, PC12, CRE-LacZ reporter, forskolin-stimulated (AID 1146); conditions: luminescence, 4.5 h, higher = more signal, called active from +8 up or from −8 down;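 also: PC12 cells with 6xCRE LacZ reporter stimulated by forskolin 10 µM; beta-galactosidase reporter signal reflecting CREB driven transcription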
[6] = target: Streptavidin (Streptomyces avidinii) (UniProt P22629); experiment: streptavidin binders on small-molecule microarray, primary screen, artefact control for SMM compound annotation, biophysical, 635/667 nm fluorescence (AID 1147); conditions: streptavidin binding, higher = more signal;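 also: signal reflects streptavidin binding to arrayed compounds as a control protein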
Sequence of Streptavidin (Streptomyces avidinii) (P22629 whole entry, looked up): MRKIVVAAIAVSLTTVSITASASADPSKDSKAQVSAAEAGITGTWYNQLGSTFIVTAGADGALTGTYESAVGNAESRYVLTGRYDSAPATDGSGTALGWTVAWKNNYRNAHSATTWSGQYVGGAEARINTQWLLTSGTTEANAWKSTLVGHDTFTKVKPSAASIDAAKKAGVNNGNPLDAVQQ

[7] = small-molecule binders of probe aInhba, primary screen, biochemical, small-molecule microarray, 635/667 nm fluorescence (AID 1148); conditions: higher = more signal;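 also: score merges 667nm spot fluorescence with signal-to-noise for antibody binding to printed compounds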
Torsin-1A (Homo sapiens) [8] = target: Torsin-1A (Homo sapiens) (UniProt O14656); experiment: torsin A binders from cell lysate, primary screen, small-molecule microarray, wild-type, 635/667 nm (AID 1149); conditions: COS7 hTOR1A-WT lysate, 635 nm fluorescence, higher = more signal
Sequence of Torsin-1A (Homo sapiens) (O14656 whole entry, looked up): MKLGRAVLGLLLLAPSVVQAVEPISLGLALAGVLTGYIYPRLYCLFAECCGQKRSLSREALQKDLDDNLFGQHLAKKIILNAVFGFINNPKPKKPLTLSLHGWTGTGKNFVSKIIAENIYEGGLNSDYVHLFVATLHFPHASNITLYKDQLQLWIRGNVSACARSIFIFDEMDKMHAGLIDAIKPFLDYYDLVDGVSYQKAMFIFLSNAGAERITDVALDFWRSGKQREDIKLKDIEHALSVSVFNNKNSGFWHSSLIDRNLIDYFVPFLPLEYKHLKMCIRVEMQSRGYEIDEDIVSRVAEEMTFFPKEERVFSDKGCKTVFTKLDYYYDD

Torsin-1A (Homo sapiens) [9] = target: Torsin-1A (Homo sapiens) (UniProt O14656); experiment: small-molecule binders of mutant TOR1A in lysate, primary screen, cell lysate, small-molecule microarray, COS7 lysate, 635/667 nm fluorescence (AID 1150); conditions: COS7 hTOR1A mutant lysate, 635 nm fluorescence, higher = more signal;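 also: score pools 667 nm emission and signal to noise measuring lysate protein binding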
[10] = system: Sonic hedgehog protein (Shh); experiment: small-molecule binders of Shh protein, primary screen, biochemical, small-molecule microarray, 635/667 nm fluorescence (AID 1151); conditions: small-molecule microarray binding, 635 nm fluorescence; higher = more signal;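 also: Shh protein binding to compounds spotted on small-molecule microarray slides; score combines spot fluorescence intensity with signal-to-noise across triplicate slides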
[11] = E. coli DRC41 culture turbidity changes, primary screen, E. coli filamentation inducer project, strain DRC41, OD650, 48 h (AID 1152);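 also: E. coli MC1000 strain DRC41 lacking acrAB efflux pump and sulA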; conditions: E. coli DRC41 (acrAB sulA), higher = more signal, called active from +8 up or from −8 down
[12] = small-molecule binders of probe aLefty1, primary screen, biochemical, small-molecule microarray, 635/667 nm fluorescence (AID 1153); conditions: higher = more signal;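 also: score merges spot fluorescence with signal-to-noise ratio from the scanned slide images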
[13] = PSAC antagonists in infected red cells, primary screen, cell-based, P. falciparum Indochina, OD700, 1 h (AID 1154); conditions: P. falciparum Indochina infected RBC osmotic lysis, higher = more signal, called active from +8 up or from −8 down
[14] = PSAC antagonists in infected red cells, primary screen, cell-based, P. falciparum Indochina, OD700, 2 h (AID 1155);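 also: lysis reports solute entry through the parasite surface anion channel PSAC; channel blockers reduce lysis of infected cells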; conditions: P. falciparum Indochina infected erythrocytes, osmotic lysis OD700; higher = more signal, called active from +8 up or from −8 down
[15] = osmotic lysis modulators in infected erythrocytes, primary screen, PSAC antagonist project, cell-based, P. falciparum Indochina, OD700, 3 h (AID 1156); conditions: higher = more signal, called active from +8 up or from −8 down
[16] = PSAC antagonists in infected red cells, primary screen, cell-based, P. falciparum Indochina, OD700, 18 h (AID 1157); conditions: P. falciparum Indochina infected erythrocytes, osmotic lysis OD700, 18 h; higher = more signal, called active from +8 up or from −8 down
[17] = modulators of S6 phosphorylation in cells, primary screen, cell-based, A549, cytoblot, luminescence, serum-stimulated (AID 1158); conditions: A549 phospho-S6 cytoblot, 5 h, higher = more signal;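 also: serum-stimulated A549 lung adenocarcinoma cells; signal is phosphorylated S6 detected by cytoblot immunostaining with HRP secondary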
[18] = target: NADPH oxidase 2 (Homo sapiens) (UniProt P04839); experiment: NOX2-dependent H2O2 signal modulators, primary screen, NOX inhibitor project, cell-based, HEK293-NOX2, PMA-stimulated, Amplex Red fluorescence (AID 1159); conditions: 45 min, higher = more signal, called active from +8 up or from −8 down; also: test concentration not given here
Sequence of NADPH oxidase 2 (Homo sapiens) (P04839 whole entry, looked up): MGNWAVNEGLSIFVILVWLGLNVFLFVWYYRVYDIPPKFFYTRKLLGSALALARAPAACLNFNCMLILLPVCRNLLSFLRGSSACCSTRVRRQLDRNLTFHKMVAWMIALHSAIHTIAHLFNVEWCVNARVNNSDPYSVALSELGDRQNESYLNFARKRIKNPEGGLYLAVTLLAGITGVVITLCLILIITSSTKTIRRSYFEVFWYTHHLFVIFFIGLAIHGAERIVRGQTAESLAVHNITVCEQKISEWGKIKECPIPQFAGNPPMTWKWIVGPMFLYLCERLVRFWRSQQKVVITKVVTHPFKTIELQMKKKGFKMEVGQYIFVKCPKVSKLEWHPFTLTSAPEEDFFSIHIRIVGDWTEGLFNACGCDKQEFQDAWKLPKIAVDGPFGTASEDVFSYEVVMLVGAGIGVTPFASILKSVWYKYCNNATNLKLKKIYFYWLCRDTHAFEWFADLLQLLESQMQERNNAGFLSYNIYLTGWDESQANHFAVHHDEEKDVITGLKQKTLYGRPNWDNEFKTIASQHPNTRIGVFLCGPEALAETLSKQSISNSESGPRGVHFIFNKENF

[19] = target: NADPH oxidase 4 (Homo sapiens) (UniProt Q9NPH5); experiment: NOX4-dependent H2O2 signal modulators, primary screen, NOX inhibitor project, cell-based, HEK293-NOX4, tetracycline-induced, Amplex Red fluorescence (AID 1160); conditions: 45 min, higher = more signal, called active from +8 up or from −8 down
Sequence of NADPH oxidase 4 (Homo sapiens) (Q9NPH5 whole entry, looked up): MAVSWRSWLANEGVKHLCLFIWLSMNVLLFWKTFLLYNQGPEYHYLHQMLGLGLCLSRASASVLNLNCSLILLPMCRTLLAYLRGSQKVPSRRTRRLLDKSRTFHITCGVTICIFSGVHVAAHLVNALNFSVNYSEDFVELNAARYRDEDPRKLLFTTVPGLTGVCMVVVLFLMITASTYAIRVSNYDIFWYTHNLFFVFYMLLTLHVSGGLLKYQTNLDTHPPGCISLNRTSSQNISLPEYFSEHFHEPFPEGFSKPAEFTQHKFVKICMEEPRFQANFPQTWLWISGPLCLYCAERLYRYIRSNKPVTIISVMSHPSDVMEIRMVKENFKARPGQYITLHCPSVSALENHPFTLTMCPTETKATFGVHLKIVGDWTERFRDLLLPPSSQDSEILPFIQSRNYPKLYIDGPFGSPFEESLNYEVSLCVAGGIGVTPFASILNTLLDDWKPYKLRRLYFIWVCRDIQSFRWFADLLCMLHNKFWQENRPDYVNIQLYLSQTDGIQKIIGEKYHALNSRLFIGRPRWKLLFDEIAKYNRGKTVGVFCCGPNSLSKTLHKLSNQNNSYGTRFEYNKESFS

[20] = target: NADPH oxidase 5 (Homo sapiens) (UniProt Q96PH1); experiment: NOX5-dependent H2O2 signal modulators, primary screen, NOX inhibitor project, cell-based, HEK293-NOX5, Amplex Red fluorescence (AID 1161); conditions: HEK293-NOX5, ionomycin, 45 min, higher = more signal
Sequence of NADPH oxidase 5 (Homo sapiens) (Q96PH1 whole entry, looked up): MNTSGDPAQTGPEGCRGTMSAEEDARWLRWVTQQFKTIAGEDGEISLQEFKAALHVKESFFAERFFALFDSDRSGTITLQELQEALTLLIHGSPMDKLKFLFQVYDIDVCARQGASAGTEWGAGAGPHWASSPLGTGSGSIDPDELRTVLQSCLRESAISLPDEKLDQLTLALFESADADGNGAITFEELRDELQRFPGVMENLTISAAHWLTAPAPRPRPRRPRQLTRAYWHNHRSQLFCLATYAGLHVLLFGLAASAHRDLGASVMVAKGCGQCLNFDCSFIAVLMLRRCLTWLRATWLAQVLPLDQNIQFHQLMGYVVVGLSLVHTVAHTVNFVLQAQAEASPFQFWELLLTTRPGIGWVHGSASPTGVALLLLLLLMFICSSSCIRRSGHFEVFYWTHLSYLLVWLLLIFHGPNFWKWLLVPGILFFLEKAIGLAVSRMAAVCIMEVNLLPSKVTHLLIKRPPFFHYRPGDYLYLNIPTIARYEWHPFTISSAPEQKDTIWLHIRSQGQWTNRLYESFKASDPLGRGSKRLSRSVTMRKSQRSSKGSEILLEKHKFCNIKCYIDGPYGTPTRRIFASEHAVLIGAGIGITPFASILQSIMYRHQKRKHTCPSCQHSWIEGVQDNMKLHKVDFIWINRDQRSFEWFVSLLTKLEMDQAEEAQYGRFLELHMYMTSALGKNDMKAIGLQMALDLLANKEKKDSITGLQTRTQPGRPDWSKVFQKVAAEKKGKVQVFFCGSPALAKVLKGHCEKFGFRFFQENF

| Compound | composite z-score [1] | z-score [2] | z-score [3] | z-score [4] | z-score [5] | composite z-score [6] | composite z-score [7] | composite z-score (Torsin-1A (Homo sapiens) [8]) | composite z-score (Torsin-1A (Homo sapiens) [9]) | composite z-score [10] | z-score [11] | composite z-score [12] | z-score [13] | z-score [14] | z-score [15] | z-score [16] | z-score [17] | z-score [18] | z-score [19] | z-score [20] |
| --- | --- | --- | --- | --- | --- | --- | --- | --- | --- | --- | --- | --- | --- | --- | --- | --- | --- | --- | --- | --- |
| CC(C)(C)N1C(=O)[C@H]2[C@H]3[C@H](O)[C@H](O)CC(=NOC[C@@H](O)COCc4ccco4)[C@H]3CC[C@H]2C1=O | -0.0267 | 0.186 (inactive) | -0.486 (inactive) | 0.701 (inactive) | -0.113 (inactive) | 0.422 | -0.0279 | 0.506 | 0.465 | -0.0386 | 0.0965 (inactive) | 0.21 | 1.18 (inactive) | -0.423 (inactive) | 0.0556 (inactive) | 0.33 (inactive) | -0.159 | 0.119 (inactive) | 0.0791 (inactive) | 0.188 |
| COc1ccc(O[C@H]2C=C[C@@H](c3ccccc3)O[C@@H]2CON=C2c3cc(OC)ccc3O[C@H](c3cccc(OC)c3)[C@H]2O)cc1 | 0.288 | -0.0115 (inactive) | -0.0389 (inactive) | 0.913 (inactive) | 0.411 (inactive) | 0.414 | -0.224 | 0.0513 | 0.37 | 0.105 | -1.41 (inactive) | -0.237 | 4.7 (inactive) | 1.12 (inactive) | -0.392 (inactive) | 0.442 (inactive) | -1.1 | -0.0682 (inactive) | 0.264 (inactive) | 0.562 |
| COC(=O)CC=C[C@@H](C)[C@@H](C=NOC[C@@H](O)COCc1ccco1)OC | -0.302 | 0.545 (inactive) | 1.47 (inactive) | -1.05 (inactive) | -0.252 (inactive) | 0.457 | -0.214 | 3.02 | 2.69 | 1.99 | 0.245 (inactive) | -0.202 | 0.202 (inactive) | 0.322 (inactive) | -0.0838 (inactive) | 0.145 (inactive) | 0.564 | -0.499 (inactive) | 0.024 (inactive) | 0.403 |
| CO[C@@H]1COC(=O)[C@H](COCc2ccccc2)NC(=O)CC=C[C@@H](C)[C@H](OC)COC(=O)[C@@H](C)NC(=O)CC=C[C@H]1C | -0.128 | -0.0313 (inactive) | 0.104 (inactive) | 0.337 (inactive) | -0.803 (inactive) | -0.801 | -0.179 | 1.53 | 0.544 | 1.92 | 0.52 (inactive) | -0.193 | -0.302 (inactive) | -0.0696 (inactive) | 0.386 (inactive) | 0.131 (inactive) | 0.166 | -0.74 (inactive) | 0.773 (inactive) | 0.436 |
| COC(=O)[C@H](C)NC(=O)CCC1CC(OC(=O)NCCc2ccc(F)cc2)CC2(CCCC(COC(=O)NCCc3ccccc3OC)O2)O1 (stereo not given in full) | 0.249 | 0.137 (inactive) | 0.351 (inactive) | 0.559 (inactive) | 0.0825 (inactive) | 0.553 | -0.343 | 0.284 | 0.519 | 0.985 | 0.121 (inactive) | -0.103 | 6.98 (inactive) | 0.0923 (inactive) | 0.209 (inactive) | 0.15 (inactive) | 0.364 | 0.577 (inactive) | 0.369 (inactive) | -0.543 |
| COCC#Cc1ccc([C@@H]2N[C@H](C(=O)O)CC[C@H]2C)cc1 | -0.0223 | -1.23 (inactive) | -1.73 (inactive) | -0.0755 (inactive) | -1.56 (inactive) | 0.0402 | -0.024 | 0.24 | 0.0923 | 0.742 | -0.0799 (inactive) | -0.194 | -0.398 (inactive) | -0.478 (inactive) | -0.571 (inactive) | -0.867 (inactive) | 2.16 | -2.01 (inactive) | 0.301 (inactive) | 0.723 |
| COC(=O)CC=C[C@@H](C)[C@@H](C=NOC(C)CN1CCCc2nc(C)c(C)cc21)NS(=O)(=O)c1ccc(C)cc1 (stereo not given in full) | 0.448 | -0.214 (inactive) | 1.42 (inactive) | 0.0013 (inactive) | 0.541 (inactive) | -0.176 | 0.0982 | 0.308 | 0.309 | 0.791 | 0.364 (inactive) | 0.119 | 2.52 (inactive) | 0.584 (inactive) | 0.201 (inactive) | 0.49 (inactive) | -0.929 | -0.134 (inactive) | 0.283 (inactive) | -0.736 |
| CCN1C(=O)[C@H]2[C@H]3[C@H](O)[C@H](O)CC(=NOCC[C@@H]4C=C[C@H](OC(C)=O)[C@@H](COC(C)=O)O4)[C@@H]3CC[C@H]2C1=O | 0.0885 | -0.0735 (inactive) | 0.857 (inactive) | 0.0757 (inactive) | 0.313 (inactive) | -0.0034 | -0.109 | 0.014 | 0.296 | 0.55 | -0.405 (inactive) | -0.125 | 0.422 (inactive) | 0.329 (inactive) | -0.376 (inactive) | 0.44 (inactive) | -0.401 | 0.0899 (inactive) | -0.0656 (inactive) | 0.859 |
